Data from PubChem BioAssay.
Calls of active or inactive are those of the source. Unless noted, the rule behind the calls is not given here.

How the values were obtained:
[1] = anti-His antibody binders, primary screen, artefact control for SMM control protein annotation, biochemical, small-molecule microarray, 635 nm fluorescence (AID 1128); settings: anti-His Alexa647 antibody binding, higher = more signal;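 note: score merges feature fluorescence with signal-to-noise for each printed compound spot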
[2] = system: Human papillomavirus type 1a E7 protein (residues 1-88); test: HPV1a E7 small-molecule binders, primary screen, biochemical, small-molecule microarray, residues 1-88, 635 nm (AID 1129); settings: small-molecule microarray binding, fluorescence 635 nm; higher = more signal
[3] = target: Focal adhesion kinase 1 (Homo sapiens) (UniProt Q05397); test: small-molecule microarray binders of FAK, primary screen, biochemical, 635/667 nm fluorescence, BSA, DTT (AID 1130); settings: PTK2 binding, 635 nm fluorescence, higher = more signal;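 note: composite of spot emission at 667 nm and signal to noise over triplicate slides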
[4] = system: Fibrinogen (Alexa647-labelled); test: fibrinogen binders on compound microarrays, profiling panel, artefact control for SMM control-protein annotation, biochemical, small-molecule microarray, 635/667 nm fluorescence (AID 1131); settings: fibrinogen-A647 binding fluorescence, higher = more signal;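 note: z-score merges 667 nm fluorescence with per-spot signal-to-noise over triplicate slides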
[5] = target: Follistatin (Homo sapiens) (UniProt P19883); test: follistatin binders on small-molecule microarrays, primary screen, biochemical, small-molecule microarray, 635/667 nm fluorescence (AID 1132); settings: FST binding, 635 nm fluorescence, higher = more signal
[6] = target: Fibroblast growth factor 2 (Homo sapiens) (UniProt P09038); test: FGF2 binders on small-molecule microarrays, primary screen, biochemical, small-molecule microarray, 635/667 nm fluorescence (AID 1133); settings: small-molecule microarray binding, FGF2, fluorescence 635/667; higher = more signal
[7] = mitochondrial membrane potential change in A549 cells, profiling panel, cell-based, JC-1 fluorescence, basal, 24 h, 100 nL (AID 1138); settings: higher = more signal;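 note: A549 lung adenocarcinoma cells under basal conditions with no added stimulus; test concentration not given here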
Lefty1 = Lefty1 binders on small-molecule microarrays, primary screen, biochemical, small-molecule microarray, 635/667 nm fluorescence (AID 1139); settings: small-molecule microarray binding, fluorescence 635/667; higher = more signal
[8] = system: wheat germ agglutinin (Triticum aestivum), Alexa647-labelled; test: wheat germ agglutinin binders on compound microarrays, profiling panel, artefact control for SMM control-protein annotation, biochemical, small-molecule microarray, 635/667 nm fluorescence (AID 1140); settings: WGA-A647 binding, 635 nm fluorescence, higher = more signal;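 note: score merges 667 nm feature emission with signal to noise over triplicate slides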
[9] = target: Luciferin 4-monooxygenase (Photinus pyralis) (UniProt P08659); test: firefly luciferase enzyme inhibitors, primary screen, biochemical, luminescence, purified enzyme, 2006 set (AID 1141); settings: SteadyGlo luminescence, 30 min, higher = more signal, called active from +8 up or from −8 down;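 note: cell-free assay with purified firefly luciferase at 100 ng per well in PBS; test concentration not given here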
[10] = system: Wnt5a (protein binding on small-molecule microarray); test: Wnt5a binders on small-molecule microarray, primary screen, biophysical, 635/667 nm fluorescence (AID 1142); settings: 635 nm fluorescence, higher = more signal;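 note: fluorescence read at 667 nm with signal to noise per printed feature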
[11] = cell viability in Huh7 cells, primary screen, cytotoxicity control for HCV replication inhibitor project, CellTiter-Glo luminescence, basal, 48 h (AID 1143); settings: Huh7 HCV replicon, higher = more signal, called active from +8 up or from −8 down;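 note: Huh7 hepatoma cells carrying a hepatitis C replication reporter with no stimulus; test concentration not given here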
[12] = P. aeruginosa biofilm formation inhibitors, primary screen, PAO1 strain, BacTiter-Glo luminescence, LB-PBS (AID 1144); settings: 12 h, higher = more signal
[13] = CREB reporter modulators without forskolin, primary screen, cell-based, PC12, CRE-LacZ reporter, unstimulated (AID 1145); settings: no forskolin, luminescence, 4.5 h, higher = more signal, called active from +8 up or from −8 down
[14] = CREB reporter modulators under forskolin, primary screen, cell-based, PC12, CRE-LacZ reporter, forskolin-stimulated (AID 1146); settings: luminescence, 4.5 h, higher = more signal, called active from +8 up or from −8 down;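 note: PC12 cells with 6xCRE LacZ reporter stimulated by forskolin 10 µM; beta-galactosidase reporter signal reflecting CREB driven transcription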
[15] = target: Streptavidin (Streptomyces avidinii) (UniProt P22629); test: streptavidin binders on small-molecule microarray, primary screen, artefact control for SMM compound annotation, biophysical, 635/667 nm fluorescence (AID 1147); settings: streptavidin binding, higher = more signal;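 note: signal reflects streptavidin binding to arrayed compounds as a control protein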
[16] = small-molecule binders of probe aInhba, primary screen, biochemical, small-molecule microarray, 635/667 nm fluorescence (AID 1148); settings: higher = more signal;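 note: score merges 667nm spot fluorescence with signal-to-noise for antibody binding to printed compounds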
Torsin-1A (Homo sapiens) [17] = target: Torsin-1A (Homo sapiens) (UniProt O14656); test: torsin A binders from cell lysate, primary screen, small-molecule microarray, wild-type, 635/667 nm (AID 1149); settings: COS7 hTOR1A-WT lysate, 635 nm fluorescence, higher = more signal
Torsin-1A (Homo sapiens) [18] = target: Torsin-1A (Homo sapiens) (UniProt O14656); test: small-molecule binders of mutant TOR1A in lysate, primary screen, cell lysate, small-molecule microarray, COS7 lysate, 635/667 nm fluorescence (AID 1150); settings: COS7 hTOR1A mutant lysate, 635 nm fluorescence, higher = more signal;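 note: score pools 667 nm emission and signal to noise measuring lysate protein binding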
[19] = system: Sonic hedgehog protein (Shh); test: small-molecule binders of Shh protein, primary screen, biochemical, small-molecule microarray, 635/667 nm fluorescence (AID 1151); settings: small-molecule microarray binding, 635 nm fluorescence; higher = more signal;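 note: Shh protein binding to compounds spotted on small-molecule microarray slides; score combines spot fluorescence intensity with signal-to-noise across triplicate slides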

Chain of Fibroblast growth factor 2 (Homo sapiens) (P09038 whole entry, looked up): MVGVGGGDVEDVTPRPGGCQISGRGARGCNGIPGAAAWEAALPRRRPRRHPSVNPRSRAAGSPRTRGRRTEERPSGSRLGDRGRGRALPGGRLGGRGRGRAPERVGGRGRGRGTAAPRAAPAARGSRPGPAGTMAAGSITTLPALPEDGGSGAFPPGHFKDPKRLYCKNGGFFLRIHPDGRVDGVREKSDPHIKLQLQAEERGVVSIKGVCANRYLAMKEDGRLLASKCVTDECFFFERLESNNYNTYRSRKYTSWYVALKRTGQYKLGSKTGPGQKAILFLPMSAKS
Chain of Luciferin 4-monooxygenase (Photinus pyralis) (P08659 whole entry, looked up): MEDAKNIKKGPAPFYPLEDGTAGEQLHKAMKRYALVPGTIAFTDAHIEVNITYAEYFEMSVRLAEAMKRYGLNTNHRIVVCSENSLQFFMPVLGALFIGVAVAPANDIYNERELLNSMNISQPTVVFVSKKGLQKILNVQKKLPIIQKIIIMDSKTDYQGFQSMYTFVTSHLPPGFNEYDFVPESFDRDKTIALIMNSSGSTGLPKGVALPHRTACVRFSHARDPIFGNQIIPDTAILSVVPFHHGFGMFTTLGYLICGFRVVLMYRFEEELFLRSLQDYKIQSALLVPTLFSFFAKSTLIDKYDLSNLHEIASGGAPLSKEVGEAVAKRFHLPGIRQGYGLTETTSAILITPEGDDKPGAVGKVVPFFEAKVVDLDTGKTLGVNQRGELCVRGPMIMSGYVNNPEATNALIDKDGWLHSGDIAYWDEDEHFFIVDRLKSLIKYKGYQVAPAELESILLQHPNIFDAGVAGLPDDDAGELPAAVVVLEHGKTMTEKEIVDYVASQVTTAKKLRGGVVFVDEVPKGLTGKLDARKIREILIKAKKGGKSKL
Chain of Streptavidin (Streptomyces avidinii) (P22629 whole entry, looked up): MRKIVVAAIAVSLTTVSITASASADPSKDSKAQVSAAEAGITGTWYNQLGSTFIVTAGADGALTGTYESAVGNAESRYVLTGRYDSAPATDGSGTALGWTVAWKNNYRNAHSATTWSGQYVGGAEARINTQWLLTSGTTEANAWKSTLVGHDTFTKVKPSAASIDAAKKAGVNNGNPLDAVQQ
Chain of Focal adhesion kinase 1 (Homo sapiens) (Q05397 whole entry, looked up): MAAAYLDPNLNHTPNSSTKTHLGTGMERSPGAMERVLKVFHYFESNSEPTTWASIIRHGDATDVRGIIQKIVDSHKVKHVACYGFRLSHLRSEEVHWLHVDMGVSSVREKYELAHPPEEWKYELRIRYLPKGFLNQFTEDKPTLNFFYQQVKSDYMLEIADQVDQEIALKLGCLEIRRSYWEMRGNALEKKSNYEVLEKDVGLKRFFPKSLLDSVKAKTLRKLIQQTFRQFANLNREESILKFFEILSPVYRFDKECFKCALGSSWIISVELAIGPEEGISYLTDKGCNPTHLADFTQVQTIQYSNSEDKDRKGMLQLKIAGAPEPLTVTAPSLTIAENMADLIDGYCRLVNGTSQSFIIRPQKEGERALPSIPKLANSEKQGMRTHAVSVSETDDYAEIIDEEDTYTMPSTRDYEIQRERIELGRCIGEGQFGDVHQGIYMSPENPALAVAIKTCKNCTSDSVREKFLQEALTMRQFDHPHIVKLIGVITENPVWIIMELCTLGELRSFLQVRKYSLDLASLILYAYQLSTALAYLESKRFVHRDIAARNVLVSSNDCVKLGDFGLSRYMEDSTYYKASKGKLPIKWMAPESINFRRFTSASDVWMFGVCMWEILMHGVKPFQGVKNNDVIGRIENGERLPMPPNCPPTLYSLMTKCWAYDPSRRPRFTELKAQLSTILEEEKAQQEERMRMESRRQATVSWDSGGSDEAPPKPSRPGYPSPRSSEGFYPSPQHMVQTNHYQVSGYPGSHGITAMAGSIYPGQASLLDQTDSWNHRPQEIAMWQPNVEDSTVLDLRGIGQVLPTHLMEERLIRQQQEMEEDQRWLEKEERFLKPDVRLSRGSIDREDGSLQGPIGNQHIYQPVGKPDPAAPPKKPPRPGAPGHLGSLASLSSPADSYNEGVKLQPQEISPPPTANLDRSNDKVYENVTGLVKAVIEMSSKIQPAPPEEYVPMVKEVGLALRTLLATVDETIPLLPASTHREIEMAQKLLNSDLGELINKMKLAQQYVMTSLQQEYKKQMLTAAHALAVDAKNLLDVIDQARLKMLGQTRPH
Chain of Torsin-1A (Homo sapiens) (O14656 whole entry, looked up): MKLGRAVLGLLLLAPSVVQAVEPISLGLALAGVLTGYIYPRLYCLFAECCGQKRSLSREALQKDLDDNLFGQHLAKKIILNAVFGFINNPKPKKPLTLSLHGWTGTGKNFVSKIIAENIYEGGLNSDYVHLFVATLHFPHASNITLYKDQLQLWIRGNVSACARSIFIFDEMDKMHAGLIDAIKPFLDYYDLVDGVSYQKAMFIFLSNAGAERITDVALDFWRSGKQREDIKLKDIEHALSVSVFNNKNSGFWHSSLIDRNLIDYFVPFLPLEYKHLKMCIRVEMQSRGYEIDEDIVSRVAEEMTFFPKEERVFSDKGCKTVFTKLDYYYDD
Chain of Follistatin (Homo sapiens) (P19883 whole entry, looked up): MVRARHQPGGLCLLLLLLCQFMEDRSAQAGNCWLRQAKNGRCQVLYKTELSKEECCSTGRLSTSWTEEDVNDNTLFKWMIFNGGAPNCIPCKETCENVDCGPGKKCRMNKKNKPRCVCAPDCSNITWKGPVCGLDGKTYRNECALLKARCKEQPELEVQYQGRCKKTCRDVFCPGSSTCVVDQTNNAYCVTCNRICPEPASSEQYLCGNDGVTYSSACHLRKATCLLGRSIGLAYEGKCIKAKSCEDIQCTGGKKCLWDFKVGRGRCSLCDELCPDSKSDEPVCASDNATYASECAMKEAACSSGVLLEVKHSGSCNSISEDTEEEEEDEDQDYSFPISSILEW

| Structure (SMILES) | composite z-score [1] | composite z-score [2] | composite z-score [3] | composite z-score [4] | composite z-score [5] | composite z-score [6] | z-score [7] | composite z-score (Lefty1) | composite z-score [8] | z-score [9] | composite z-score [10] | z-score [11] | z-score [12] | z-score [13] | z-score [14] | composite z-score [15] | composite z-score [16] | composite z-score (Torsin-1A (Homo sapiens) [17]) | composite z-score (Torsin-1A (Homo sapiens) [18]) | composite z-score [19] |
| --- | --- | --- | --- | --- | --- | --- | --- | --- | --- | --- | --- | --- | --- | --- | --- | --- | --- | --- | --- | --- |
| C=CC[C@]1(C(=O)N(C)C)N=C(c2ccc(OCCCO)cc2)O[C@H]1c1ccccc1N=[N+]=[N-] | 2.04 | 1.22 | 0.264 | 1.02 | 0.899 | -0.267 | 1.08 | -0.0297 | 1.25 | -9.41 (active) | 0.596 | -2.58 (inactive) | 0.00404 (inactive) | 1.99 (inactive) | -1.23 (inactive) | 1.61 | -0.0136 | 0.73 | 0.696 | -1.32 |
| C[C@]1(C(=O)O)c2ccccc2C(=O)N(Cc2ccccc2)[C@H]1c1ccc(CO)cc1 | -1.17 | -2.07 | 0.343 | -2.48 | -0.828 | -1.33 | 0.686 | -2.05 | -1.37 | -0.84 (inactive) | -0.326 | -1.25 (inactive) | 0.461 (inactive) | 0.001 (inactive) | -0.301 (inactive) | -0.867 | -0.176 | -1.06 | -0.224 | -1.98 |
| C=C1C2CC3C(=C4C(CO[C@@H]4[C@H]4CCCN4S(=O)(=O)c4ccccc4[N+](=O)[O-])C4C(=O)N(C)C(=O)C34)CC2C(=O)N1C (stereo not given in full) | -0.382 | 0.128 | 0.0722 | 0.412 | 0.482 | 0.425 | 0.225 | 0.218 | 0.337 | 0.101 (inactive) | -0.0541 | 0.985 (inactive) | 0.283 (inactive) | 3.21 (inactive) | 0.769 (inactive) | -0.207 | -0.101 | 0.942 | 0.107 | 0.832 |
| CO[C@H]1O[C@H](CO)[C@@H](OC(=O)Nc2ccccc2-c2ccccc2)[C@H](OC(=O)Nc2ccc3c(c2)OCO3)[C@@H]1OC(=O)Nc1ccc2c(c1)OCO2 | 0.971 | 1.27 | 0.485 | 0.991 | 1.24 | 0.853 | 1.56 | 1.16 | 0.412 | -7.93 (inactive) | 0.25 | -2.72 (inactive) | 0.233 (inactive) | 0.792 (inactive) | -1.52 (inactive) | 0.282 | 0.361 | 0.388 | 1.41 | 0.91 |
| C=CC[C@]12N=C(c3ccc(OCCCO)cc3)O[C@H]1c1ccccc1N(C)C2=O | 2.7 | 1.2 | 1.37 | 0.325 | 1.46 | 0.837 | -0.829 | 0.501 | 0.675 | -7.68 (inactive) | 0.305 | -4.59 (inactive) | -1.2 (inactive) | 0.549 (inactive) | -1.18 (inactive) | -0.283 | 0.435 | -0.0323 | 0.468 | 1.28 |
| CN(C)CCCCNC(=O)[C@H]1C[C@H]2C(=O)N3CCC[C@H]3C(=O)N2[C@H]1c1ccc(O)cc1 | -0.268 | -1.6 | -0.401 | -1.05 | 0.443 | -1.01 | -0.983 | -0.428 | -0.534 | 0.501 (inactive) | -1 | -2.49 (inactive) | -1.5 (inactive) | -0.667 (inactive) | -0.942 (inactive) | -1.34 | -0.643 | -1.3 | -1.04 | -0.229 |
| COCCOC(=O)N1C(=O)[C@@]2(c3cc(C#CC4(O)CCCCCC4)ccc31)[C@H](C(N)=O)[C@H]1C(=O)O[C@H](c3ccccc3)[C@H](c3ccccc3)N1[C@@H]2c1ccccc1OCCO | 1.84 | 1.22 | 0.988 | 0.662 | 1.17 | 1.56 | -0.994 | 0.569 | 0.26 | -0.806 (inactive) | 0.507 | -6.12 (inactive) | 0.533 (inactive) | 0.0921 (inactive) | 0.0643 (inactive) | 0.143 | -0.522 | 0.329 | 0.445 | 1.34 |
| Cc1ccc(S[C@]2(C(=O)NC(C)C)CC(=O)N(Cc3ccccc3C(F)(F)F)[C@@H]2c2ccc(CO)cc2I)cc1 | 1.15 | -0.0732 | 0.955 | -0.515 | 0.0697 | -0.848 | -0.279 | -1.03 | -0.229 | 1.35 (inactive) | -0.38 | -4.73 (inactive) | -0.9 (inactive) | -0.141 (inactive) | 1.12 (inactive) | -0.281 | -0.239 | -0.93 | -1.17 | -0.181 |
| COCCOC(=O)N1C(=O)[C@@]2(c3cc(C#CC4(O)CCCCCC4)ccc31)[C@H](C(=O)N1CCCCCCC1)[C@H]1C(=O)O[C@H](c3ccccc3)[C@H](c3ccccc3)N1[C@@H]2c1ccc(OCCO)cc1 | 2.68 | 1.24 | 1.13 | 0.95 | 1.49 | 1.77 | -1.18 | 1.7 | 1.09 | -2.13 (inactive) | 1.19 | -3.66 (inactive) | 0.629 (inactive) | 0.623 (inactive) | -0.532 (inactive) | 2.63 | 1.85 | 1.25 | 1.8 | 2.17 |
